Compounds without any hit were thinned out: in the full panel of roughly 79,000, 15% have a hit. Rule as the data show it: active = growth inhibition above about 70%; inactive = the rest.
What was measured:
[1] = NCI Yeast Anticancer Drug Screen. Data for the rad50 strain (AID 155);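 also: 0% = growth of vehicle-only cultures of the same strain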; conditions: S. cerevisiae rad50 strain growth inhibition; at 50.0 µM; stronger effect = higher value
Procedure, shortened: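 Vehicle-treated cultures provide the reference for the growth inhibition reported for compound-exposed, repair-deficient yeast.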

[2] = NCI Yeast Anticancer Drug Screen. Data for the mec2-1 strain (AID 157); conditions: S. cerevisiae mec2-1 strain, at 50.0 µM, stronger effect = higher value
Procedure, shortened: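 Strain: mec2-1 (DNA repair/cell cycle alteration). Compound exposure, then growth measured; inhibition expressed relative to vehicle.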

[3] = NCI Yeast Anticancer Drug Screen. Data for the sgs1 mgt1 strain (AID 161);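 also: 0% = growth of cultures given vehicle only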; conditions: S. cerevisiae sgs1 mgt1 strain, at 50.0 µM, stronger effect = higher value
Procedure, shortened: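 Inhibition of yeast growth, normalised to vehicle-treated controls, is reported for a strain bearing genetic alterations in DNA damage repair.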

[4] = NCI Yeast Anticancer Drug Screen. Data for the cln2 rad14 strain (AID 165);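 also: 0% = growth equal to vehicle treated cultures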; conditions: S. cerevisiae cln2 rad14 strain, at 50.0 µM, stronger effect = higher value
Procedure, shortened: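 Compounds are applied to the cln2 rad14 yeast strain, and growth is then compared with that of vehicle-treated cultures to give inhibition.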

[5] = NCI Yeast Anticancer Drug Screen. Data for the bub3 strain (AID 167); conditions: S. cerevisiae bub3 mutant strain, at 50.0 µM, stronger effect = higher value
Procedure, shortened: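 Mutant yeast screening strain plus compound; vehicle-treated cultures serve as the 0% inhibition reference.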

[6] = NCI Yeast Anticancer Drug Screen. Data for the mlh1 rad18 strain (AID 175); conditions: S. cerevisiae mlh1 rad18 strain growth inhibition; at 50.0 µM; stronger effect = higher value
Procedure, shortened: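 Read-out is yeast growth inhibition, calculated against vehicle-only controls. The compound was applied to a strain engineered with DNA damage repair alterations.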

Measured: growth inhibition

CSc1cc(C)c(O)c(CO)c1
inactive: [1] 6.7% | [2] 2.9% | [3] 18.2% | [4] -2.35% | [5] 12.7% | [6] 3%

Cc1cc(S(=O)(=O)Nc2n[nH]c(Nc3ccccc3)n2)c(S)cc1Cl
inactive: [1] -3.5% | [2] 9% | [3] -13.8% | [4] 9.6% | [5] 12.9% | [6] 19.6%

O=C(c1ccccc1)C1C(c2ccccc2)N1C(=O)c1ccccc1 (stereo not given)
inactive: [1] 9.8% | [2] 16.4% | [3] 6.35% | [4] -1.3% | [5] 35.6% | [6] 12.9%

CCC(=O)NC(Nc1cccc(F)c1)(C(F)(F)F)C(F)(F)F
inactive: [1] -28.5% | [2] -36.6% | [3] -20.7% | [4] 13.3% | [5] -20.9% | [6] -66.8%

CC1=NN(C(=O)c2cccnc2)C(=O)C1N=Nc1ccc(S(=O)(=O)Nc2ccccn2)cc1 (stereo not given)
inactive: [1] 25.6% | [2] -8.75% | [3] 4.75% | [4] 11.4% | [5] -1.6% | [6] 1.8%

CCCCCCCCCCCCCCCOc1cc(OC)ccc1-c1nnc(SC)s1
inactive: [1] -15.2% | [2] -15.6% | [3] -24.1% | [4] -3.05% | [5] -11.5% | [6] -5.7%

O=C(c1ccccc1)C(C(c1ccccc1)N1CCOCC1)N1CCOCC1 (stereo not given)
inactive: [1] -19.1% | [2] 2.2% | [3] -4.55% | [4] -9.45% | [5] -5.7% | [6] 0.65%

Cc1cc2ccccc2c[n+]1CC(O)CBr (stereo not given)
inactive: [1] -5.45% | [2] 7.05% | [3] 11.3% | [4] -36.8% | [5] -11.4% | [6] 5.9%

Cn1c(C2CCc3cc(O)ccc3C2)cccc1=O (stereo not given)
inactive: [1] -26.8% | [2] 13.1% | [3] -4.25% | [4] -19.6% | [5] 14.7% | [6] -4.35%

COC(=O)C1CC(c2ccc(Cl)cc2)=NO1 (stereo not given)
inactive: [1] 36.4% | [2] 8.25% | [3] 8.5% | [4] 5.3% | [5] 1.5% | [6] 47.1%

COc1ccc(N=Nc2c(C)nc(N)nc2C)cc1
inactive: [1] 2.1% | [2] 18% | [3] 8.05% | [4] -26.8% | [5] -14.3% | [6] 12.6%

CCN1C(=O)CS/C1=N/NC(=O)C(O)(c1ccccc1)C1C=CC=CC1 (stereo not given)
inactive: [1] -9.6% | [2] -21.1% | [3] 2.6% | [4] 10.3% | [5] 0.25% | [6] 4.75%

Cc1cnc(NCCCCCCNc2ncc(C)c(-c3ccccc3O)n2)nc1-c1ccccc1O
inactive: [1] 13.1% | [2] -4.55% | [3] -26.5% | [4] 4% | [5] 0.35% | [6] 4.5%

CCNCCCCNCC
inactive: [1] 4.25% | [2] -14.9% | [3] -18.6% | [4] 8.1% | [5] -3.85% | [6] 2.3%

COC(=O)/C(=N\NC(C)(C)C)C(C(=O)C(=O)Nc1cc(C)ccc1C)c1nc2ccccc2[nH]c1=O (stereo not given)
inactive: [1] -18.8% | [2] -6.9% | [3] -1.5% | [4] 18.8% | [5] -7.95% | [6] -17.8%

C=C1C(=O)O[C@H]2[C@H]1[C@@H](OC(=O)C=C(C)C)CC1=C[C@@H](C[C@@]3(C)O[C@@H]23)OC1=O
inactive: [1] -7.45% | [2] -7.55% | [3] 7.4% | [4] 9.85% | [5] -2.6% | [6] 7.85%

O=[N+]([O-])c1cccc(/C=N\NS(=O)(=O)c2ccc(Cl)cc2)c1O
inactive: [1] -11.7% | [2] -13.3% | [3] -11.8% | [4] -2.3% | [5] -38.4% | [6] -5.9%

CS(=O)CC(Nc1ccccc1)c1ccccc1 (stereo not given)
inactive: [1] -3.75% | [2] -12.8% | [3] -10.6% | [4] 2% | [5] -25.6% | [6] -3.45%

CC1(C)CC(NC(=O)C(C)(C)Oc2ccc(Cl)cc2)CC(C)(C)N1
inactive: [1] 32.5% | [2] 6% | [3] 25.9% | [4] -12% | [5] 9.15% | [6] 25.8%

O=[N+]([O-])c1ccc(C[Se]c2ncnc3c2ncn3C2OC(CO)C(O)C2O)cc1 (stereo not given)
inactive: [1] -15.1% | [2] -7% | [3] 13.6% | [4] -32.2% | [5] 0.6% | [6] -8.35%
